The panel holds about 83,000 compounds, 20% with a hit somewhere; the sample as a whole holds those more often.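 Step 1: grow cells in 96-well plates. Step 2: add test compound at a single concentration. Step 3: incubate 48 h. Step 4: record percent growth.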 Values without a mark were called inactive. The source made the active and inactive calls.
Tested on: T-47D breast
Assay: NCI-60 one-dose screen, 48 h (100 = growth as untreated, 0 = no growth, -100 = all killed)
Conditions: 10 µM unless noted
Description: Growth inhibition of the T-47D human tumor cell line is measured as a screen for anti-cancer activity. Cells are grown in 96 well plates and exposed to the test compound for 48 hours. Compounds are tested at a single concentration, which is 10^-5 M for most compounds. The reported endpoint is percent growth (GI% or GIPRCNT), where numbers from 0 - 100% represent growth inhibition, and numbers from -100% - 0 represent cell death. For example, a value of 40 represents 60% growth inhibition. A value of 0 means no net growth occurred over the course of the experiment. A value of -40 indicates 40% of cells at the beginning of the experiment died by the end of the experiment. A value of -100 means all cells are dead at the end of the experiment.
NCI-60 Human Tumor Cell Lines Screen was performed using the standard one-dose NCI protocol, which is described in more detail at https://dtp.cancer.gov/discovery_development/nci-60/default.htm.
Compounds with GIPRCNT values below 10 were considered active. Activity score was based on GIPRCNT using the following formula: […]
Score is 0 for GIPRCNT values of 100 or above, 50 for GIPRCNT values of 0, and 100 for GIPRCNT values of -100.

In order of falling growth:
1. N#Cc1c(NC(=O)c2ccc([N+](=O)[O-])o2)[n+]([O-])c2cc(F)c(F)cc2[n+]1[O-]  118%
2. Cc1ccc(S(=O)(=O)OCC(=O)Nc2ccc(C(=O)O)c(O)c2)cc1  106%
3. Cn1c(C(N)=O)cc2c1-c1nc(NC3CCCCC3)ncc1CCC2  105%
4. C=CCOc1ccc(/C(O)=C2\C(=O)C(=O)N(c3nccs3)C2c2ccccc2F)cc1 (stereo not given)  100%
5. Cc1oc2ncnc(Nc3ccccc3)c2c1C(=O)NCCO  99.4%
6. Cc1ccc2nc(SCn3nnc4ccccc4c3=O)[nH]c2c1  97%
7. COc1ccc(NC(=O)CSc2nc3ccccc3c(=O)n2-c2ccccc2C(F)(F)F)c(OC)c1OC  95.1%
8. COC(=O)c1ccc(C)cc1  91.4%
9. O=C(O)C(=Cc1c2ccccc2cc2ccccc12)C(=O)O  90.5%
10. COc1cc(CNC(=O)CSc2nc3ccccc3c(=O)n2Cc2cc(OC)c(OC)c(OC)c2)cc(OC)c1OC  89.7%
11. CCCC1OC(c2ccc(C(C)C)cc2)OCC1CC (stereo not given)  85.7%
12. O=C(c1c[nH]c2ccccc12)C(Sc1nc2ccccc2c(=O)[nH]1)c1ccccc1 (stereo not given)  81%
13. COC12CC(=O)C(C(C)=O)=C(O)C1(C)c1c(O)c(C)c(O)c(C(C)=O)c1O2 (stereo not given)  81%
14. COc1cc2c3c(c(=O)oc2cc1OS(=O)(=O)c1ccc(C(F)(F)F)cc1)CCCCC3  80.9%
15. NS(=O)(=O)c1ccc(CN2C(=O)c3cccc4cccc(c34)C2=O)cc1  78.1%
16. COc1cc(Cn2c(SCC(=O)Nc3cc(OC)c(OC)c(OC)c3)nc3ccccc3c2=O)cc(OC)c1OC  77%
17. COc1ccc(S(=O)(=O)N2CCN(c3cc4c(cc3F)c(=O)c(C(=O)O)cn4C3CC3)CC2)c(OC)c1  75%
18. CC(Br)C(OC(=O)c1ccccc1Cl)c1cc2c(cc1Br)OCO2 (stereo not given)  74.9%
19. Cc1ccc(Cn2c(-c3cccs3)nc3ccccc32)cc1  72.5%
20. O=C(CSc1nc(-c2ccc(Cl)cc2)cn1-c1ccc(Cl)cc1)c1ccc(Br)cc1  69.6%
21. N#Cc1ncc(-c2ccc(F)c(F)c2F)c(NC2CCCCCC2)n1  62.7%
22. CCC(c1ccc(OC)cc1)C(CC)c1ccc(OCC[N+](C)(C)C)cc1 (stereo not given)  62.7%
23. CCC(=O)Oc1cc(/C=C/C(=O)O[C@H]2C[C@H]3CN4CCc5c([nH]c6cc(OC)ccc56)[C@@H]4C[C@@H]3[C@@H](C(=O)OC)[C@@H]2OC)ccc1OC  60.6%
24. COc1ccc(-c2nc(-c3ccccc3)c(-c3ccccc3)n2C2CC2)cc1OC1CCCCC1  58.4%
25. COc1ccc2c(c1)NC(=O)CN2c1nc(C)nc2ccccc12  55.5%
26. Cc1cccc(NC(=O)c2sc3nc4c(cc3c2N)CCCC4)c1  53.5%
27. Cc1ccc(C2=NN(c3ccc(S(=O)(=O)NC(=O)NCc4ccccc4)cc3)C(c3ccc(N(C)C)cc3)C2)c(C)c1 (stereo not given)  47.3%
28. Clc1nc(Cl)c2ncn(C/C=C/Cn3cnc4c(Cl)nc(Cl)nc43)c2n1  38.2%
29. COc1ccc(/C=C/c2cc(N3CCOCC3)c3cc(F)c(F)cc3n2)cc1OC  37.9%
30. Cc1nc(Nc2cccnc2)sc1C(=O)/C=C/c1ccc(F)cc1  30.2%
31. COc1ccc(-n2c(C)cc(-c3ccccc3)c2C)cc1  27.5%
32. N#Cc1ccc(NC(=O)c2ccc3cccnc3c2O)cc1  27.3%
33. Cc1nc(Nc2cccnc2)sc1C(=O)/C=C/c1ccc(Cl)cc1  24.8%
34. CC(C)[C@H](CO)Nc1nc(Nc2ccc(C(=O)NCCNS(=O)(=O)c3cccc4c(N(C)C)cccc34)c(Cl)c2)c2ncn(C(C)C)c2n1  20.6%
35. COc1cc(C(=O)/C=C/c2cc(C(=O)c3cc(OC)c(OC)c(OC)c3)ccc2OC)ccc1N  18%
36. COc1ccc2c(c1)NC(=O)CN2c1nc(NC2CC2)nc2ccccc12  13.2%
37. COC(=O)CCCCCN=Cc1c(O)c(O)c(C(C)C)c2cc(C)c(-c3c(C)cc4c(C(C)C)c(O)c(O)c(C=NCCCCCC(=O)OC)c4c3O)c(O)c12  11.8%

With `CN(C)c1ccc(-c2ccc(-c3ccc(C(=N)N)cn3)o2)cc1` the growth was -68.2% (active).
In the case of `CCN1C(=O)N[C@H]2[C@@H]3NC(=O)c4ccc(Cl)n4[C@@H]3C[C@]21O`, the growth is reported as -7.84% (active).
`O=C1c2ccccc2C(=O)c2c1oc1oc3c(c(=O)c21)c(=O)n(-c1ccccc1)c1ccccc31` was tested, and the growth was 4.47% (active).
